According to PubChem BioAssay (NCI):
This is part of a sample that, as a whole, favours compounds with a hit. Of some 83,000 tested, about 20% had one in any assay.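 For each line, cells grew in 96-well plates with the test compound present at a single concentration for 48 hours.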 Active and inactive are the calls of the source. Rule for the calls: active = growth percent below 10; inactive = the rest.

Experiments:
Assay in all cases: NCI-60 one-dose screen, 48 h (100 = growth as untreated, 0 = no growth, -100 = all killed)
Settings in all cases: 10 µM unless noted
RPMI-8226 leukemia = system: RPMI-8226 leukemia
OVCAR-8 ovarian = system: OVCAR-8 ovarian
OVCAR-5 ovarian = system: OVCAR-5 ovarian
OVCAR-4 ovarian = system: OVCAR-4 ovarian
SK-OV-3 ovarian = system: SK-OV-3 ovarian
IGROV1 ovarian = system: IGROV1 ovarian
OVCAR-3 ovarian = system: OVCAR-3 ovarian
HS 578T breast = system: HS 578T breast
NCI/ADR-RES ovarian = system: NCI/ADR-RES ovarian
T-47D breast = system: T-47D breast
BT-549 breast = system: BT-549 breast
MDA-MB-435 melanoma = system: MDA-MB-435 melanoma
SW-620 colon = system: SW-620 colon
MCF7 breast = system: MCF7 breast
HCT-116 colon = system: HCT-116 colon
HCC-2998 colon = system: HCC-2998 colon
KM12 colon = system: KM12 colon

Measured: growth

Cc1ccc(-c2nc(C(Cl)Cl)nc3cc(-c4ccccc4)nn23)cc1
inactive: OVCAR-8 ovarian 10.3% | IGROV1 ovarian 29.3% | NCI/ADR-RES ovarian 13.5% | T-47D breast 51% | BT-549 breast 53.6% | MDA-MB-435 melanoma 16.1% | MCF7 breast 25.4% | HCT-116 colon 11.8%
active: RPMI-8226 leukemia 6.1% | OVCAR-5 ovarian -8.77% | OVCAR-4 ovarian -24% | SK-OV-3 ovarian -32.4% | OVCAR-3 ovarian -42.7% | HS 578T breast 1.87% | SW-620 colon -40.3% | HCC-2998 colon -55.8% | KM12 colon -6.93%

Cc1nc(-c2cc3ccccc3oc2=O)ccc1C(=O)/C=C/c1ccc(N2CCOCC2)cc1
inactive: RPMI-8226 leukemia 93.4% | OVCAR-8 ovarian 81% | OVCAR-5 ovarian 101% | OVCAR-4 ovarian 72.4% | SK-OV-3 ovarian 88.7% | IGROV1 ovarian 82.6% | OVCAR-3 ovarian 87% | HS 578T breast 59.7% | NCI/ADR-RES ovarian 67.3% | T-47D breast 80.2% | BT-549 breast 76.9% | SW-620 colon 83.5% | MCF7 breast 51.6% | HCT-116 colon 89.1% | HCC-2998 colon 83.9% | KM12 colon 68.9%
active: MDA-MB-435 melanoma -21.1%

C/C(=C(/c1ccc(Cl)cc1)c1ccc(OCCN)cc1)c1ccc(C)cc1
inactive: RPMI-8226 leukemia 96.5% | OVCAR-8 ovarian 100% | OVCAR-5 ovarian 101% | OVCAR-4 ovarian 97% | SK-OV-3 ovarian 120% | IGROV1 ovarian 100% | OVCAR-3 ovarian 105% | HS 578T breast 96.7% | NCI/ADR-RES ovarian 111% | T-47D breast 96.8% | BT-549 breast 117% | MDA-MB-435 melanoma 97.3% | SW-620 colon 93.5% | MCF7 breast 102% | HCT-116 colon 101% | HCC-2998 colon 111% | KM12 colon 103%

CN1C(=S)N(C)C2C1NN=C1SC(c3ccccc3)=CC(=O)N12 (stereo not drawn)
inactive: RPMI-8226 leukemia 93.9% | OVCAR-8 ovarian 94.4% | OVCAR-5 ovarian 103% | OVCAR-4 ovarian 85.7% | SK-OV-3 ovarian 102% | IGROV1 ovarian 97.5% | OVCAR-3 ovarian 107% | HS 578T breast 107% | NCI/ADR-RES ovarian 97.6% | T-47D breast 69.5% | BT-549 breast 98.1% | MDA-MB-435 melanoma 74.2% | SW-620 colon 105% | MCF7 breast 96.1% | HCT-116 colon 98.8% | HCC-2998 colon 106% | KM12 colon 98.3%

N#Cc1c(-c2ccc(Cl)cc2)nc(SCc2ccc([N+](=O)[O-])cc2)nc1N1CCNCC1
inactive: OVCAR-4 ovarian 26.9% | SK-OV-3 ovarian 111% | HS 578T breast 52.1% | BT-549 breast 89.6%
active: RPMI-8226 leukemia -24.5% | OVCAR-8 ovarian -81.6% | OVCAR-5 ovarian 3.39% | IGROV1 ovarian -1.76% | OVCAR-3 ovarian -32.6% | NCI/ADR-RES ovarian 8.72% | T-47D breast -9.43% | MDA-MB-435 melanoma -63.3% | SW-620 colon -52.8% | MCF7 breast -43.9% | HCT-116 colon -91.5% | HCC-2998 colon -40.1% | KM12 colon -47.2%

O=C(CSc1nccc(=O)[nH]1)Nc1ccc(-c2nc3ccccc3[nH]2)cc1
inactive: RPMI-8226 leukemia 109% | OVCAR-8 ovarian 103% | OVCAR-5 ovarian 109% | OVCAR-4 ovarian 112% | SK-OV-3 ovarian 103% | IGROV1 ovarian 102% | OVCAR-3 ovarian 123% | HS 578T breast 119% | NCI/ADR-RES ovarian 111% | T-47D breast 106% | BT-549 breast 103% | MDA-MB-435 melanoma 111% | SW-620 colon 116% | MCF7 breast 103% | HCT-116 colon 106% | HCC-2998 colon 116% | KM12 colon 86.3%

CCCC(=O)NC(c1cccc(N(C)C)c1)c1cc(C)c2cccnc2c1O (stereo not drawn)
inactive: RPMI-8226 leukemia 63.8% | OVCAR-8 ovarian 44% | OVCAR-5 ovarian 87.4% | OVCAR-4 ovarian 53.1% | SK-OV-3 ovarian 56.5% | IGROV1 ovarian 40% | HS 578T breast 71.4% | NCI/ADR-RES ovarian 22.6% | T-47D breast 56.6% | BT-549 breast 78.4% | MDA-MB-435 melanoma 77.6% | SW-620 colon 50% | HCT-116 colon 22.7% | HCC-2998 colon 57.9% | KM12 colon 54.9%
active: OVCAR-3 ovarian 8.33%

N#Cc1c(-c2ccc(Cl)cc2)nc(SCc2ccc(F)cc2)nc1N1CCNCC1
inactive: OVCAR-8 ovarian 38.6% | OVCAR-5 ovarian 86% | OVCAR-4 ovarian 78.7% | SK-OV-3 ovarian 117% | IGROV1 ovarian 39.1% | OVCAR-3 ovarian 37.9% | HS 578T breast 83.3% | NCI/ADR-RES ovarian 51.2% | T-47D breast 71.3% | BT-549 breast 101% | MDA-MB-435 melanoma 69.3% | KM12 colon 33.6%
active: RPMI-8226 leukemia -36.9% | SW-620 colon -80.2% | MCF7 breast -19.3% | HCC-2998 colon -31.8%

N#Cc1c(-c2ccc(Cl)cc2)nc(SCc2ccccc2)nc1N1CCNCC1
active: SW-620 colon -50.2% | MCF7 breast 8.71% | HCT-116 colon -74.3% | HCC-2998 colon -37.3%
inactive: RPMI-8226 leukemia 23% | OVCAR-8 ovarian 65.6% | OVCAR-5 ovarian 92.1% | OVCAR-4 ovarian 85.2% | SK-OV-3 ovarian 113% | IGROV1 ovarian 46.9% | OVCAR-3 ovarian 50% | HS 578T breast 91.1% | NCI/ADR-RES ovarian 65.6% | T-47D breast 65.6% | BT-549 breast 90.5% | MDA-MB-435 melanoma 71.4% | KM12 colon 39.6%

Clc1ccc(-c2cn3cc(Cc4ccc(Cl)c(Cl)c4)sc3n2)cc1
inactive: RPMI-8226 leukemia 90.9% | OVCAR-8 ovarian 75.5% | OVCAR-5 ovarian 83.6% | OVCAR-4 ovarian 56.1% | SK-OV-3 ovarian 106% | IGROV1 ovarian 62.5% | OVCAR-3 ovarian 97.5% | HS 578T breast 94.1% | NCI/ADR-RES ovarian 88.9% | T-47D breast 50.4% | BT-549 breast 88.9% | MDA-MB-435 melanoma 35% | SW-620 colon 51.7% | MCF7 breast 49.2% | HCT-116 colon 54% | HCC-2998 colon 68.1% | KM12 colon 32.1%

COc1cc(/C=C/C(=O)c2cc(OC)c(OC)c(OC)c2)ccc1OCc1ccc(F)cc1
inactive: OVCAR-8 ovarian 15.4% | OVCAR-5 ovarian 57.7% | OVCAR-4 ovarian 46.9% | SK-OV-3 ovarian 45.5% | IGROV1 ovarian 40.7% | OVCAR-3 ovarian 38.2% | HS 578T breast 89.7% | NCI/ADR-RES ovarian 20% | T-47D breast 38.3% | MDA-MB-435 melanoma 52.9% | SW-620 colon 16.9% | MCF7 breast 10.8% | HCC-2998 colon 40.2% | KM12 colon 19%
active: RPMI-8226 leukemia -16.1% | BT-549 breast 8.09% | HCT-116 colon 5.57%

N#Cc1nc(-c2ccccc2)oc1S(=O)(=O)N1CCN(CCc2ccccn2)CC1
inactive: RPMI-8226 leukemia 36.1% | OVCAR-8 ovarian 84.9% | OVCAR-5 ovarian 86.3% | OVCAR-4 ovarian 89.7% | SK-OV-3 ovarian 137% | IGROV1 ovarian 10% | OVCAR-3 ovarian 31.2% | HS 578T breast 106% | NCI/ADR-RES ovarian 99.2% | BT-549 breast 107% | MDA-MB-435 melanoma 22.9% | MCF7 breast 28% | HCC-2998 colon 114% | KM12 colon 84.1%
active: T-47D breast -24.2% | SW-620 colon -24.2%

CCC/C=C/C=C/C(=O)N[C@@H](Cc1cc(F)cc(F)c1)C(=O)N[C@@H]1C(=O)N2CCC[C@H]2C(=O)N2CCCC[C@H]2C(=O)N[C@@H](C)C(=O)N2C[C@H](C)C[C@H]2C(=O)O[C@H]1C
inactive: OVCAR-8 ovarian 18.4% | OVCAR-5 ovarian 24.6% | OVCAR-4 ovarian 22.3% | SK-OV-3 ovarian 30% | IGROV1 ovarian 40.8% | OVCAR-3 ovarian 19.1% | HS 578T breast 31% | NCI/ADR-RES ovarian 20.8% | T-47D breast 15.9% | BT-549 breast 11.5% | MDA-MB-435 melanoma 17% | SW-620 colon 32.5% | MCF7 breast 15% | HCC-2998 colon 24.1% | KM12 colon 33.3%
active: RPMI-8226 leukemia -0.71%

CCOC(=O)c1c(Nc2ccccc2)nn2c(-c3ccco3)c(C#N)cnc12
inactive: RPMI-8226 leukemia 79.3% | OVCAR-8 ovarian 82.1% | OVCAR-5 ovarian 109% | OVCAR-4 ovarian 86.6% | SK-OV-3 ovarian 109% | IGROV1 ovarian 100% | OVCAR-3 ovarian 131% | HS 578T breast 72% | NCI/ADR-RES ovarian 80% | T-47D breast 87.8% | BT-549 breast 83.1% | MDA-MB-435 melanoma 93% | SW-620 colon 94.7% | MCF7 breast 83.2% | HCT-116 colon 92.5% | HCC-2998 colon 112% | KM12 colon 98.6%

C#Cc1nc(C2=C(C)C(O)/C(=N/O)C2)cs1 (stereo not drawn)
inactive: OVCAR-8 ovarian 94.3% | OVCAR-5 ovarian 100% | OVCAR-4 ovarian 89.6% | SK-OV-3 ovarian 111% | OVCAR-3 ovarian 125% | HS 578T breast 97.6% | T-47D breast 89.9% | BT-549 breast 111% | MDA-MB-435 melanoma 95.6% | SW-620 colon 123% | MCF7 breast 68.5% | HCT-116 colon 100% | HCC-2998 colon 117% | KM12 colon 42.9%
active: RPMI-8226 leukemia -15.4% | IGROV1 ovarian -41.6% | NCI/ADR-RES ovarian 1%

Cn1ccnc1C(=O)/C=C/c1ccc(NC(=O)Nc2ccc(Cl)cc2)cc1
inactive: RPMI-8226 leukemia 63.2% | OVCAR-8 ovarian 81.9% | OVCAR-5 ovarian 110% | OVCAR-4 ovarian 76.3% | SK-OV-3 ovarian 84.3% | IGROV1 ovarian 96.7% | OVCAR-3 ovarian 84.2% | HS 578T breast 77% | NCI/ADR-RES ovarian 76.2% | T-47D breast 62.7% | BT-549 breast 63.6% | MDA-MB-435 melanoma 75% | SW-620 colon 71% | HCT-116 colon 25% | HCC-2998 colon 90.2% | KM12 colon 49.6%

COc1cc(-c2ccc3ncnc(NC(C)c4ccccc4)c3c2)cnc1OC (stereo not drawn)
inactive: RPMI-8226 leukemia 26.5% | OVCAR-8 ovarian 55.2% | OVCAR-5 ovarian 42.8% | OVCAR-4 ovarian 49% | SK-OV-3 ovarian 40.4% | OVCAR-3 ovarian 25.2% | HS 578T breast 21.1% | NCI/ADR-RES ovarian 58.8% | BT-549 breast 32.6% | MDA-MB-435 melanoma 69.6% | SW-620 colon 69.2% | MCF7 breast 23.7% | HCC-2998 colon 69.8% | KM12 colon 75.3%
active: IGROV1 ovarian -23.2% | T-47D breast 1.57%

CCN1C(=S)N(CC)C2C1N=C(SC)N2/N=C/C=C/c1ccccc1[N+](=O)[O-] (stereo not drawn)
inactive: RPMI-8226 leukemia 83.4% | OVCAR-8 ovarian 84.7% | OVCAR-5 ovarian 98.2% | OVCAR-4 ovarian 83.6% | SK-OV-3 ovarian 109% | IGROV1 ovarian 106% | OVCAR-3 ovarian 121% | HS 578T breast 88.1% | NCI/ADR-RES ovarian 94.3% | T-47D breast 88.4% | BT-549 breast 107% | MDA-MB-435 melanoma 94.4% | SW-620 colon 99.4% | MCF7 breast 76.9% | HCC-2998 colon 112%
